What is called AC50 is the midpoint of the concentration-response curve, whichever way the signal moves.

Test [1] relates to guinea pig Dopamine Transporter (DAT), gene 100714898. The test can be described thus: NVS_TR_gDAT: NovaScreen (NVS) Transporter Assay for guinea pig Dopamine Transporter (DAT) (AID 2283369).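 Also: active compounds lower bound radioligand signal relative to DMSO.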 The essentials: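 Scintillation counts of filter-retained radioligand report binding to guinea pig striatal membranes after 2 h. Activity scored as signal loss relative to DMSO, first at 25 uM in duplicate, then in concentration series to 50 uM.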

For test [2], the target named is Peroxisome proliferator-activated receptor gamma (Homo sapiens) (UniProt P37231). The test can be described thus: NVS_NR_hPPARg: NovaScreen (NVS) Nuclear Receptor Binding Assay for human Peroxisome Proliferator-activated Receptor gamma (PPARg) (AID 2283370). In a few lines:
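Chemicals were tested first in duplicate at 25 uM, then in concentration series if active. Binding to cell-free PPARg protein was measured by fluorescence polarization after 2 h, with loss of signal scored against DMSO.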

The target in test [3] is human Norepinephrine Transporter (NET), SLC6A2 (gene 6530) (UniProt P23975). The test can be described thus: NVS_TR_hNET: NovaScreen (NVS) Transporter Assay for human Norepinephrine Transporter (NET) (AID 2283377).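 As to AC50: displacement of radioligand from human NET seen as loss of scintillation signal.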 The essentials:
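Cell-free radioligand binding using CHO-derived membrane protein expressing human NET, read by filter scintillation counting 1 h after dosing; loss of signal vs DMSO. Initial duplicate screen at 25 uM, actives retested in concentration series.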

The target of test [4] is mouse Estrogen Receptor alpha (Era), Esr1 (gene 13982) (UniProt P19785). Put plainly: NVS_NR_mERa: NovaScreen (NVS) Nuclear Receptor Binding Assay for mouse Estrogen Receptor alpha (Era) (AID 2283378).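 Also: hit means loss of bound radioligand signal relative to DMSO.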 The essentials:
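Extracted mouse Era incubated with tritiated or iodinated radioligand plus test chemical, 18 h. Bound fraction separated on filters, counted by scintillation. DMSO = negative control/baseline; duplicate single-point at 25 uM, then concentration-response follow-up.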

The target in test [5] is Estrogen receptor (Homo sapiens) (UniProt P03372). Put plainly: OT_ERa_GFPERaERE_0480: Odyssey Thera (OT) 8-hour HeLa Transcription Induction Assay for Estrogen Receptor (AID 2283381; active = hit-call score of the fitted dose curve at least 0.9, where 1 is the maximum; inactive = score below 0.9). The essentials: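 Fluorescent reporter signal, imaged by microscopy and scored with image-analysis algorithms, was taken 8 h after chemical dosing of HeLa cells; activity was fitted upward relative to DMSO.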

The target in test [6] is Bile acid receptor (Homo sapiens) (UniProt Q96RI1). Put plainly: OT_FXR_FXRSRC1_0480: Odyssey Thera (OT) 8-hour HEK293T Protein-Complementation Assay for Farnesoid X receptor/SRC-1 Co-activator (AID 2283383). In a few lines:
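Human kidney HEK293T cells carried FXR/SRC-1 fragment-complementation constructs. Compounds were added and incubated 8 h. Reporter reassembly upon receptor–co-activator interaction was then quantified by fluorescence, with curves fitted in the positive direction relative to DMSO.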

For test [7] the target is unchanged. The test can be described thus: OT_FXR_FXRSRC1_1440: Odyssey Thera (OT) 24-hour HEK293T Protein-Complementation Assay for Farnesoid X receptor/SRC-1 Co-activator (AID 2283384). The essentials:
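Compounds are applied to human kidney HEK293T cells expressing bait and prey fused to reporter protein fragments; after 24 h, reconstituted reporter fluorescence is measured. Activity is fitted as signal gain over DMSO.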

Test [8] deals with Retinoic acid receptor RXR-alpha (Homo sapiens) (UniProt P19793). The test can be described thus: OT_NURR1_NURR1RXRa_0480: Odyssey Thera (OT) 8-hour HEK293T Protein Complementation Assay for Nurr1/retinoid X receptor (RXR) (AID 2283385). In a few lines:
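8 h compound exposure, HEK293T; Nurr1/RXRα fragment complementation; fluorescence intensity; positive fitting direction vs DMSO baseline.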

For test [9] the target is unchanged. Put plainly: OT_NURR1_NURR1RXRa_1440: Odyssey Thera (OT) 24-hour HEK293T Protein Complementation Assay for Nurr1/retinoid X receptor (RXR) (AID 2283386). The essentials: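 Interaction of Nurr1 with RXRα brings fused reporter fragments together in human HEK293T cells, restoring a functional reporter. Fluorescence intensity is measured 24 h after chemical treatment, and values are analysed in the positive direction against DMSO.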

The target in test [10] is Peroxisome proliferator-activated receptor gamma (Homo sapiens) (UniProt P37231). Put plainly: OT_PPARg_PPARgSRC1_0480: Odyssey Thera (OT) 8-hour Protein-Complementation Assay for Peroxisome Proliferator-activated Receptor Gamma / SRC-1 Co-activator (AID 2283387).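 Also: nuclear to cytoplasmic split Venus YFP fluorescence ratio reporting PPARg SRC-1 interaction.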 In a few lines:
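Protein-fragment complementation in HEK293T: Venus YFP halves (residues 1-158, 159-239, mutated to IFP1/IFP2) fused to PPARg/SRC-1. 8 h exposure; N/C ratio at 488 nm; DMSO negative control.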

The target is the same in test [11]. Put plainly: OT_PPARg_PPARgSRC1_1440: Odyssey Thera (OT) 24-hour Protein-Complementation Assay for Peroxisome Proliferator-activated Receptor Gamma/ SRC-1 Co-activator (AID 2283388).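 Also: nuclear to cytoplasmic ratio of reconstituted Venus YFP fluorescence in fixed imaged cells.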 In a few lines: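 Protein-fragment complementation between PPARg and coactivator SRC-1 was measured by fluorescence imaging in transiently transfected HEK293T cells after 24 h treatment. Signal was quantified as N/C ratio in the 488 nm channel, with DMSO as negative control.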

The nature of test [12]: CEETOX_H295R_OHPREG: CeeTox H295R High-throughput Steroidogenesis Assay for OH-Pregnenolone (OHPREG) (AID 2283434; active = hit-call score of the fitted dose curve at least 0.9, where 1 is the maximum; inactive = score below 0.9). The settings on record: actives raise or lower the signal. In a few lines: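 H295R cells pre-stimulated 48 h with 10 uM forskolin, then exposed 48 h to chemical in 0.1% DMSO. 17alpha-hydroxypregnenolone in medium quantified by MTBE extraction and HPLC-MS/MS; bidirectional fit versus DMSO, viability checked by MTT.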

Test [13] deals with Estrogen receptor (Homo sapiens) (UniProt P03372). The test can be described thus: OT_ERa_GFPERaERE_0120: Odyssey Thera (OT) 2-hour HeLa Transcription Induction Assay for Estrogen Receptor (AID 2283382). In a few lines: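 HeLa, 384-well, 2 h chemical exposure; GFP reporter induction (ERE), fluorescence microscopy; high content image analysis; positive fitting direction vs DMSO.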

Test [14] concerns the target Estrogen receptor beta (Homo sapiens) (UniProt Q92731). Put plainly: OT_ER_ERbERb_1440: Odyssey Thera (OT) 24-hour HEK293T Protein-Complementation Assay for Estrogen Receptor-beta/-beta Homodimer (AID 2283380).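 Also: scored as signal increase over DMSO baseline for both agonists and antagonists.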 In a few lines:
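HEK293T cells stably expressing ER beta LBD (aa 310-547) homodimer fragment-complementation reporter, dosed 24 h. Cells formaldehyde-fixed, Draq5-stained; gain in nuclear (agonist) or nuclear plus cytoplasmic (antagonist) fluorescence versus DMSO read by laser scanning cytometry.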

In test [15] the target is Agonist Androgen Response Element (ARE), AR (gene 367) (UniProt P10275). The test can be described thus: OT_AR_ARELUC_AG_1440: Odyssey Thera (OT) 24-hour CHO-K1 Luciferase Assay for Agonist Androgen Response Element (ARE) (AID 2283379). In a few lines:
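CHO-K1 cells carrying an ARE-driven luciferase reporter were exposed to compounds for 24 h. Luminescence was then read after adding a D-luciferin/ATP mix, and activity was scored as a gain in signal over DMSO vehicle.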

Test [16] in a line: CEETOX_H295R_11DCORT: CeeTox H295R High-throughput Steroidogenesis Assay for 11-Deoxycortisol (11DCORT) (AID 2283432; active = hit-call score of the fitted dose curve at least 0.9, where 1 is the maximum; inactive = score below 0.9;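 also: human adrenal H295R cells prestimulated with 10 µM forskolin for 48 h; 11-deoxycortisol secreted into the medium measured by LC-MS/MS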). As to conditions: actives raise or lower the signal. In a few lines:
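Adrenal carcinoma line H295R, run per OECD 456 with minor changes, was forskolin-stimulated (10 uM, 48 h) before a 48 h chemical exposure at 0.1% DMSO. Secreted 11-deoxycortisol was quantified by HPLC-MS/MS.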

Test [17] addresses human Dopamine Transporter (DAT), SLC6A3 (gene 6531) (UniProt Q01959). Put plainly: NVS_TR_hDAT: NovaScreen (NVS) Transporter Assay for human Dopamine Transporter (DAT) (AID 2283374).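 Also: activity means loss of bound radioligand signal relative to DMSO.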 The essentials:
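Cell-free radioligand displacement binding at human DAT, 1 h after dosing, with filtration and scintillation counting. Primary screen in duplicate at 25 uM, actives then in concentration series. Loss of bound signal versus DMSO scored.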

Structures are written as SMILES. Several values for one entry are separate records, joined by “and”; a condition that tells them apart may be missing. Equal values may be shown once. Results filed as inconclusive are left out. Some structures have more than one record in an assay (separate samples or runs), and their calls can disagree. Activity calls are given as the source filed them. The calls were made as follows, unless noted: active = hit-call score of the fitted dose curve at least 0.9, where 1 is the maximum; inconclusive = response in the unintended direction; inactive = score below 0.9.

Chain of Retinoic acid receptor RXR-alpha (Homo sapiens) (P19793 whole entry, looked up, the tested form may be a part): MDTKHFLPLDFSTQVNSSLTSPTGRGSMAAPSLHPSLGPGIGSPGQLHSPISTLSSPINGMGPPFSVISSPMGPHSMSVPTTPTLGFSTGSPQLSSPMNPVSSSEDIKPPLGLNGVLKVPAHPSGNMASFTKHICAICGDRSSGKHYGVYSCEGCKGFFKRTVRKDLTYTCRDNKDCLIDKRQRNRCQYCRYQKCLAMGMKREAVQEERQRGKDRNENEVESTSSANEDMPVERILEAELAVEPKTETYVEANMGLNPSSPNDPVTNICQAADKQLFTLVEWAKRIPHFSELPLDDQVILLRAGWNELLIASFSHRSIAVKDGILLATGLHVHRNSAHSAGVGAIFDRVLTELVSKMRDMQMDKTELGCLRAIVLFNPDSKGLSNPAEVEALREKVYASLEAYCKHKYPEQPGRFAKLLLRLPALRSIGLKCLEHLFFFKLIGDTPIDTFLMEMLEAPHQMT
Chain of Estrogen receptor (Homo sapiens) (P03372 whole entry, looked up): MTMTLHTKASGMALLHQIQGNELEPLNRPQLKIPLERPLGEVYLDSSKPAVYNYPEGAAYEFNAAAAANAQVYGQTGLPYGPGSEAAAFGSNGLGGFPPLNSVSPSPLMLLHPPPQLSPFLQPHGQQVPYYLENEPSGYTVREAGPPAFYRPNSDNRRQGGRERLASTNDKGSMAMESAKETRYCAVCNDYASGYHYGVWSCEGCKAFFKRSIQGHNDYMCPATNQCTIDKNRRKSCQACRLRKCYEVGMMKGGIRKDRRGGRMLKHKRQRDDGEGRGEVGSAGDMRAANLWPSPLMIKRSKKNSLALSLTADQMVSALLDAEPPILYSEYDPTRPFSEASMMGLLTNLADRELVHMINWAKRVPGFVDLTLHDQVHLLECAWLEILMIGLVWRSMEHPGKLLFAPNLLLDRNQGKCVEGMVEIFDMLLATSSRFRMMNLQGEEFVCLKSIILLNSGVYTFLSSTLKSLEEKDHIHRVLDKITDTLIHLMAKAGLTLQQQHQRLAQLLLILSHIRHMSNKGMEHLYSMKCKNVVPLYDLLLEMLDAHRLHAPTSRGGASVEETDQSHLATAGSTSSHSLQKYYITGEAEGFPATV
Chain of Bile acid receptor (Homo sapiens) (Q96RI1 whole entry, looked up, the tested form may be a part): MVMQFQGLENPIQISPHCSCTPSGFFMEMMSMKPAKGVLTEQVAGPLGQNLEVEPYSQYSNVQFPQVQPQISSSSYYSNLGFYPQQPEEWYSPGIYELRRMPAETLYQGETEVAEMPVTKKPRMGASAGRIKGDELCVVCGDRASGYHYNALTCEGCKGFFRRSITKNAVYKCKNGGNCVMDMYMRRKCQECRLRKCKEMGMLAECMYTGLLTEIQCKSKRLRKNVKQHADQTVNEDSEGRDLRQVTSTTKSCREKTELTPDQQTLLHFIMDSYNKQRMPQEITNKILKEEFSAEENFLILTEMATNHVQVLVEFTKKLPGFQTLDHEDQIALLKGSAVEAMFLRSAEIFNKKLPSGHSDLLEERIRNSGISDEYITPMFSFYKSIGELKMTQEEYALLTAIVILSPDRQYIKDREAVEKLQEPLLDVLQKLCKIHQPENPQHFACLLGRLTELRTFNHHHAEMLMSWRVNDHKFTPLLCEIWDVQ
Chain of human Norepinephrine Transporter (NET), SLC6A2 (gene 6530) (P23975 whole entry, looked up): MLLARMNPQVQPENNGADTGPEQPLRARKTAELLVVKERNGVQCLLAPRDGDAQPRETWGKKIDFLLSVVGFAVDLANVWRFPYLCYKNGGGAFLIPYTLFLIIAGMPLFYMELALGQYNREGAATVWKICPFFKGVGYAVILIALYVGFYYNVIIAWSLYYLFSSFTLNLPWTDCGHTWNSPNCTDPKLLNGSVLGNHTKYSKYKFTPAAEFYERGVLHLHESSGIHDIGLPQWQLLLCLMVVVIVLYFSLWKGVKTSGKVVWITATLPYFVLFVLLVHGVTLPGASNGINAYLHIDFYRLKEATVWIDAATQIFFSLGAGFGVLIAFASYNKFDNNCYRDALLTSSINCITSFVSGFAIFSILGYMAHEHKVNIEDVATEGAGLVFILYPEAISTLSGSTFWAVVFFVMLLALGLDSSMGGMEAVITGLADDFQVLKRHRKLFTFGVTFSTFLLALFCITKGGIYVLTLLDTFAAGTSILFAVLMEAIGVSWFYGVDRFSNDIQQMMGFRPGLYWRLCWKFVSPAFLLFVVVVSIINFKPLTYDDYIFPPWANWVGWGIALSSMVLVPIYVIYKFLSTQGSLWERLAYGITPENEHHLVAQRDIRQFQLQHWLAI
Chain of Estrogen receptor beta (Homo sapiens) (Q92731 whole entry, looked up, the tested form may be a part): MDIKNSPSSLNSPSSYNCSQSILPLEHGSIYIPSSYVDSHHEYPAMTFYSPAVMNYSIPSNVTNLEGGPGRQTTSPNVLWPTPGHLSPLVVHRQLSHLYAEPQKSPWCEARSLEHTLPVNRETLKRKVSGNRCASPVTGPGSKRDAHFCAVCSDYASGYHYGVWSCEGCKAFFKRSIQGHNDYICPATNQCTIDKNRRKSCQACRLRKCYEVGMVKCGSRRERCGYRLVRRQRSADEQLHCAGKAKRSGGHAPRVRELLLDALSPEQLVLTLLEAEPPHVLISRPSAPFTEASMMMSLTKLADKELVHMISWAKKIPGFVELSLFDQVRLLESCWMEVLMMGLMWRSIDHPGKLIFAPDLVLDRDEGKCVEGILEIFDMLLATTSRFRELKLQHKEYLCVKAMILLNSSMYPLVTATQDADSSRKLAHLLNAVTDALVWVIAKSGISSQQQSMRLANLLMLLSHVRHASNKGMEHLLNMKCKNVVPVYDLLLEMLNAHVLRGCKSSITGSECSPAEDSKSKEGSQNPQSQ
Chain of mouse Estrogen Receptor alpha (Era), Esr1 (gene 13982) (P19785 whole entry, looked up): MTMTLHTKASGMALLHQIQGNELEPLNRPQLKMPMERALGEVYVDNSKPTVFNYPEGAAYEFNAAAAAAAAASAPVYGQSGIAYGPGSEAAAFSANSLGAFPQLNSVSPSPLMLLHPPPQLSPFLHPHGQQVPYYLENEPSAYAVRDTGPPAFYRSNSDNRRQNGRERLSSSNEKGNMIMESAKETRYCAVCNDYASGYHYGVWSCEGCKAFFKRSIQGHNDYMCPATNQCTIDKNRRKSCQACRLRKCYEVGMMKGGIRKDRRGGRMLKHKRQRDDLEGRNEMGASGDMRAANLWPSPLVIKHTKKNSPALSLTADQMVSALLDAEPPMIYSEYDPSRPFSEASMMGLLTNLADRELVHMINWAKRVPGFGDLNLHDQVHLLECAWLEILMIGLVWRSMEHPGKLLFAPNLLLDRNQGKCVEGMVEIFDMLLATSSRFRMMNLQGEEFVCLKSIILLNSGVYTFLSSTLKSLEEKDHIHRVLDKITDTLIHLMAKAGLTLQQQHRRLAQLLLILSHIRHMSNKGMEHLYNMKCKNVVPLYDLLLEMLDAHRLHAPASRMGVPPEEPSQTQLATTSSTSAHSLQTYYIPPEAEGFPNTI
Chain of Agonist Androgen Response Element (ARE), AR (gene 367) (P10275 whole entry, looked up): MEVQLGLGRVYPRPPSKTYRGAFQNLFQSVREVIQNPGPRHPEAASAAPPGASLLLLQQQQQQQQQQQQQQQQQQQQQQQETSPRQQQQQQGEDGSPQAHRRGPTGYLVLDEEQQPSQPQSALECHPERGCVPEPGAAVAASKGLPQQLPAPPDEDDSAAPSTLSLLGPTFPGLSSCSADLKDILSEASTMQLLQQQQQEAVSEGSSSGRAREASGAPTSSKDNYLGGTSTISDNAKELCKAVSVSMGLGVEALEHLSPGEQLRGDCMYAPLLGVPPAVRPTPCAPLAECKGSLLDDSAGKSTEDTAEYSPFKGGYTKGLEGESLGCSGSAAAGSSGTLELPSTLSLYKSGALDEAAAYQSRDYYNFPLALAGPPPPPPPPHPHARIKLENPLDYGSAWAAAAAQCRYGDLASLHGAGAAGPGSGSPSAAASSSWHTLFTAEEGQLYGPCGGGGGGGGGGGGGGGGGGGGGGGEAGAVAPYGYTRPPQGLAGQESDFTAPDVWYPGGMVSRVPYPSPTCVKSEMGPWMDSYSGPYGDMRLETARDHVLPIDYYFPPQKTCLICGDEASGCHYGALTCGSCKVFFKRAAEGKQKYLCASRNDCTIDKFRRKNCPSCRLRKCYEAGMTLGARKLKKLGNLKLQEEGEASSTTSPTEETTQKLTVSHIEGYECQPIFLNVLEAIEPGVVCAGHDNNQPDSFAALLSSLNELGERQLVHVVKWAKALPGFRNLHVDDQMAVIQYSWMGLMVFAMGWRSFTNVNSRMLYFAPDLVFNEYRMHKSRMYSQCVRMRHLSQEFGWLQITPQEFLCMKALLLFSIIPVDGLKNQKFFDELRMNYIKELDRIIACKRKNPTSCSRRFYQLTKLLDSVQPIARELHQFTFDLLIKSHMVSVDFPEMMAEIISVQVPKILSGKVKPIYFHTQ
Chain of Peroxisome proliferator-activated receptor gamma (Homo sapiens) (P37231 whole entry, looked up, the tested form may be a part): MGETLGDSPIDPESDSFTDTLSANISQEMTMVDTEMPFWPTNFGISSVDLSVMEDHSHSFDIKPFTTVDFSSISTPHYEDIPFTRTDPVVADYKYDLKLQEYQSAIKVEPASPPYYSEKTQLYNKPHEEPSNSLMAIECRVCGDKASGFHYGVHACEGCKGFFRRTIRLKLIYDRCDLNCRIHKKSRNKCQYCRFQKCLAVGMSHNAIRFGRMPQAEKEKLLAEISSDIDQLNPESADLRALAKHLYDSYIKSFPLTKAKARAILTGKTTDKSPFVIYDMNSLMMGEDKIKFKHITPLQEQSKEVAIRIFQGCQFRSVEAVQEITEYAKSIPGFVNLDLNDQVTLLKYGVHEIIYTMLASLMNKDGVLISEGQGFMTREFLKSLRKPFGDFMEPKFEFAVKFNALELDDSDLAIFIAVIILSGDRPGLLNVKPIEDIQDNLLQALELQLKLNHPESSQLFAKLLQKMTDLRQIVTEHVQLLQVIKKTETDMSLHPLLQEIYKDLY

For the compound `CC#C[C@]1(O)CC[C@H]2[C@@H]3CCC4=CC(=O)CCC4=C3[C@@H](c3ccc(N(C)C)cc3)C[C@@]21C`, the compound was called inactive in test [1], in [2], in test [3], in test [4], in test [5] and in test [6]. The call in [7], in test [8], in test [9], in test [10], in test [11] and in [12] was inactive. Further, the AC50 in [2] was 9.21 µM (active); in [4], 289 nM (active); in test [6] it was 4.33 µM (active); in [7], 5.36 µM (active); in test [8], 437 nM (active); in [9], 0.416 µM (active).
Consider `Cc1cc(C)c(O)c(C)c1`, for which the result in test [2], in test [13], in test [6], in [7], in test [8] and in [9] was inactive. For the same compound, the call in test [10] and in test [11] was inactive.
Take `O=C(O)Cc1cc(I)c(Oc2cc(I)c(O)c(I)c2)c(I)c1`: the compound was called inactive in [1], in test [4] and in [14]. Also, the AC50 in test [2] is 43.8 nM (active) and 1.53 nM (active) and 9.65 µM (active); in test [3], 10.1 µM (active); in test [13], 48.3 µM (active); in [8] it was 11600 nM (active); in test [9] it was 6.55 µM (active); in [10], 10.6 µM (active). Further, in [11], the AC50 was 11.8 µM (active).
In the case of `CCCCC(CC)COC(=O)CCCCC(=O)OCc1ccccc1` (stereo unspecified), the call in [2], in test [14], in test [13], in [7], in test [8] and in [9] was inactive. Also, the compound was classed as inactive in [10] and in test [11].
In the case of `O=C(O)c1ccccc1C(c1ccc(O)cc1)c1ccc(O)cc1`, the result in test [2], in [4], in test [15], in [14], in test [13] and in test [8] was inactive. For the same compound, the compound was called inactive in [9], in [10], in [11] and in test [12]. Further, the AC50 in [4] is 7.92 µM (active) and 7.1 µM (active); in test [15] it was 1.95 µM (active); in [16], 25 µM (active).
With `CCCCCCCCCCCCc1ccccc1S(=O)(=O)O`, the AC50 is 37 µM (active) in test [1]; 0.194 µM (active) in test [2]; 16.6 µM (active) in [17]; 9.86 µM (active) in test [3]; 18000 nM (active) in test [4]; 94.4 µM (active) in test [13]. Also, the AC50 in test [6] is 92.9 µM (active); in test [8], 76 µM (active) and 80.5 µM (active). The outcome in test [15], in [14], in test [7], in [9], in test [10] and in test [11] was inactive.

The record behind these values is PubChem BioAssay (EPA / NIEHS).
